Assay outcomes: PubChem BioAssay, Center for Chemical Genomics, University of Michigan
The entries come from a sample that favours hits as a whole.
Dicer inh – blocks human Dicer maturation of pre-miR-21. z-score at 25 µM. Q9UPY3. 6% of 47,000 active. cat-ELCCA pre-miR-21 Dicer processing, chemiluminescence; active compounds read high; in the data active means z-score above about 3, passing the limit was not always enough;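 further: plate controls were vehicle for no effect and no enzyme for full effect; higher signal means more uncleaved substrate so more Dicer inhibition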
Starred values were filed as active, the others as inactive.

SMILES	Dicer inh
CCSC1=N/C(=C\c2ccc(N(CC)CC)cc2OC)C(=O)S1	0.19
O=c1[nH]c(-c2ccccc2)nc(=S)[nH]1	2
CCOC(=O)CCCCCN1C(=O)c2cccc3cccc(c23)C1=O	-0.47
CCOC(=O)c1c(C)n(C)c2cc(-c3ccc(C)cc3)c(O)cc12	2
NC(=O)C1(N2CCCCC2)CCN(S(=O)(=O)c2ccc3c(c2)OCC3)CC1	1.7
CCOC(=O)c1c(NC(=O)c2ccco2)sc2c1CCC(C)C2 (centres undefined)	3.3*
O=C1NCCc2c1[nH]c1ccc(C3CCCCC3)cc21	2.3
O=C(c1ccc(Cl)cc1)c1cc2cc(Br)cc(Br)c2o1	-0.47
COc1ccc(S(=O)(=O)Nc2cccnc2)c(C)c1C	1.1
CSc1nnc2c(n1)OC(c1ccccc1OCC(=O)O)Nc1ccccc1-2 (centres undefined)	4.5*
Cn1c(=O)c2c(nc(NCCCn3ccnc3)n2Cc2ccc(F)cc2)n(C)c1=O	3.5*
O=C(CCc1ccccc1)NNc1c(Cl)cncc1Cl	-0.88
O=C1N(CCCc2ccccc2)c2ccccc2C1(O)c1c[nH]c2ccccc12 (centres undefined)	0.11
CCC(=O)Oc1cc(C)c2sc3ccccc3c(=O)c2c1	4.4*
CCOC(=O)NNC(=S)Nc1ccccc1Cl	-0.07
COc1cc(NC(=S)NNS(=O)(=O)c2ccc(C)cc2)c(OC)cc1Cl	2.4
COc1ccc(C2C3=C(CC(C)(C)CC3=O)NC3=C2C(=O)CC(C)(C)C3)cc1Cl	-1.2
Cc1ccc(-n2nnnc2-c2c[nH]c3ccc(C)cc23)cc1	-0.48
CCOC(=O)C(Nc1cccc(C)c1)(NS(=O)(=O)c1ccc(C)cc1)C(F)(F)F (centres undefined)	-0.19
O=C(N/N=C/c1ccccn1)c1nc2ccccc2nc1C(F)(F)F	2.2
O=C1OC2(CCCC2)OC(=O)C1=Cc1ccoc1	3.5*
O=C1CC2(CCCC2)C(=O)N1c1ccc(S(=O)(=O)NC2CCCCC2)cc1Cl	-1.3
CCC(=O)N1c2ccccc2C(N(C(=O)c2ccco2)c2ccccc2)CC1C (centres undefined)	0.95
COc1ccc(C2Nc3ccccc3NC3=C2C(=O)CC(c2ccccc2)C3)cc1OC (centres undefined)	0.83
Cc1ccc(Cc2c(C)[nH]c3[nH]n(-c4ccccc4)c(=O)c3c2=O)cc1	-0.56
SMILES	Dicer inh
CCOC(=O)Cn1c2ccccc2n2nc(C)nc12	-0.27
COc1cc(-c2csc(N)n2)ccc1O	1.5
CCOC(=O)C(O)(NC(=O)c1cccc(C)c1)C(F)(F)F (centres undefined)	-0.48
COC(=O)c1cc(S(=O)(=O)C(C)C)c(SC)s1	-0.71
Cc1onc(-c2ccccc2)c1C(=O)n1cccc1	-0.05
O=C(O)CNc1ncnc2ccccc12	3.6*
CC(=O)c1sc(SC(C)C)c2c1CC(C)(C)CC2=O	0.17
C=CCSc1ncnc2c1cnn2-c1ccccc1	0.2
COc1ccc(-n2ncc(NC(=O)NCc3cccs3)c2C)cc1	1.9
COc1ccc(-c2nnc3c4cnn(-c5ccccc5)c4ncn23)cc1	0.08
COc1cc2c(cc1OC)C1N(CC2)C(c2ccccc2)=NN1c1ccccc1 (centres undefined)	1.4
COc1ccc(S(=O)(=O)N2CCC(C(=O)O)CC2)cc1C(=O)O	7.5
O=C(Cn1nnc(-c2ccccc2Oc2ccc(Cl)cc2Cl)n1)NNC(=S)Nc1cc(Cl)cc(Cl)c1	6.3*
Cn1cc(Cl)c(/C=C(\C#N)S(=O)(=O)c2ccccc2)n1	0.91
COc1ccc(-c2c(N)nc(-c3ccc(Cl)cc3)nc2SC)cc1	1.3
COc1ccc(C2CC(=O)C3=C(C2)NC(C)=C(C(=O)OC(C)C)C3c2ccc(F)cc2)cc1OC (centres undefined)	2.5
N#Cc1sc2nc3ccccc3n2c1N	0.34
Cc1ccccc1OCc1nc(C#N)c(NCCCn2ccnc2)o1	-0.23
CCN(C(=O)c1ccccc1)c1cccc2ccccc12	-1.2
CCCOC1C=CC(Oc2nc(NCC)cc(N(C)C)n2)=NN1 (centres undefined)	0.15
Cc1nc(N2CCN(c3ccccn3)CC2)nc2c1C(=O)CCC2	-2
COc1ccc(CN2CCN(Cc3cc(OC)ccc3O)CC2)cc1	2.6
O=C(NCCO)c1cc2ccccc2c(=O)s1	3.8*
Cc1noc(-c2ccc(Cl)cc2)c1C(=O)NN	-1.1
COc1ccc(C2Oc3ccccc3C3CC(c4ccc(C)o4)=NN32)cc1OC (centres undefined)	-2
SMILES	Dicer inh
Cc1sc2nc3sc(CC(=O)NCCO)cn3c(=O)c2c1C	-1.8
NC(CCCP(=O)(O)O)C(=O)O (centres undefined)	3.2*
COc1ccc(/C=N/NC(=O)c2sc(=S)n(-c3ccccc3)c2N)cc1	-0.24
N#Cc1cc(Cl)ccc1Nc1ncnc(N)n1	0.41
COc1cc(C2c3c(oc4ccc(F)cc4c3=O)C(=O)N2Cc2ccc(C)cc2)ccc1O (centres undefined)	4.8*
Cc1ccc(S(=O)(=O)N2CCN(S(=O)(=O)N3CCOCC3)CC2)c(C)c1	-1.9
